Sampled rows, rich in hits. Any-hit rate of the full collection: about 12%.
PI5P4Ka inh: blocks human PI5P4K alpha kinase activity. P48426. PI5P4Kalpha enzyme, ADP-Glo luminescence, 60 min; hits give low values. max response, %. 1.2% of 330,000 active. AID 652105; active means max response of -50% or lower; inconclusive means between -30% and -50%; inactive means -30% or higher; further: value at the top dose of about 77 µM
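Controls without substrate or without enzyme flank wells where PI5P4Kalpha converts substrate using 5 microM ATP (final). Incubation lasts 60 minutes at room temperature; ADP formed is read by ADP-Glo luminescence.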
PLK1 PBD block: PLK1 (human) polo-box domain binding inhibition; Plk1 PBD binding of FITC phosphopeptide, fluorescence polarization; Potency, µM, hits mostly inhibitors; 2.8% of 360,000 active; further: series mostly up to about 57 µM; nearly all actives have a fitted effect of over 65% in size
G9a block: blocks human histone lysine methyltransferase G9a; G9a H3K9 monomethylation, AlphaScreen, 2 h; Potency, µM (highest dose often 102 µM), hits mostly inhibitors; 8.8% of 350,000 active; AID 504332; Q96KQ7; further: nearly all actives have a fitted effect of over 75% in size
Target sequence (Q96KQ7 913-1193 limits assumed): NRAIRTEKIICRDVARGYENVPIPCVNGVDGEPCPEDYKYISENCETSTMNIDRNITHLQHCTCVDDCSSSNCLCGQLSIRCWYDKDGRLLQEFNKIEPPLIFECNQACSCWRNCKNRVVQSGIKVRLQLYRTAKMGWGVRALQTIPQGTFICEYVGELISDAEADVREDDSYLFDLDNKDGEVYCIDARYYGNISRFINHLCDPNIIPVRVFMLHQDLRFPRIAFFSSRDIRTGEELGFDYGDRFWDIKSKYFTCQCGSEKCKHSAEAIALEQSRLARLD
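Compounds were preincubated with 20 nM G9a for 15 min, after which biotinylated H3K9 peptide (500 nM) and SAM (20 uM) started a 2 h room-temperature reaction. Monomethylated product was quantified by antibody-based AlphaScreen chemiluminescence.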
BAZ2B inh: BAZ2B (human) inhibition; Q9UIF8; AID 504333; Potency, µM (titrated, usually from 114 µM), actives largely listed as inhibitors; AlphaScreen BAZ2B-H3K14Ac peptide displacement; 4.4% of 360,000 active; further: nearly all actives have a fitted effect of over 60% in size
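Complex of BAZ2B and biotin-H3K14Ac (50 nM apiece) forms over 30 min at RT, then faces library compounds up to 110 uM for another 30 min; AlphaScreen beads added, 20 min dark incubation, luminescence read.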
JMJD2A Tudor: blocks the human JMJD2A Tudor domain. Potency, µM (doses to about 114 µM), usual class: inhibitors. 4.4% of 390,000 active. AID 504339. AlphaScreen JMJD2A-Tudor / H3K4me3 peptide binding. O75164; further: nearly all actives have a fitted effect of over 50% in size
HP1b chromo inh: HP1-beta chromodomain-methylated histone interaction inhibition | AlphaScreen HP1-beta / biotin-H3K9me3 peptide binding | 0.56% of 390,000 active | AID 540317 | Potency, µM (highest dose often 114 µM), actives largely listed as inhibitors; further: nearly all actives have a fitted effect of over 70% in size
Target sequence (P83916 whole entry, looked up): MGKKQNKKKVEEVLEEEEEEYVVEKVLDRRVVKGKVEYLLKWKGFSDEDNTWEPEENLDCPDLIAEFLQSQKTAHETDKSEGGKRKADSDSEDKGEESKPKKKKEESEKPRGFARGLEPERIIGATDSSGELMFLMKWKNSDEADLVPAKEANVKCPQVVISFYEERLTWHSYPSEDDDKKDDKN
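Compound inhibition of the preformed complex between 50 nM HP1-beta and 50 nM biotinylated H3K9me3 peptide was read by AlphaScreen. Buffer was PBS pH 7.4 with 0.01% Tween-20. Incubations ran 30 min at room temperature, with 10 ug/mL donor/acceptor beads.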
Numbers stand for hits; i = inactive; ? = inconclusive; nt = no result shown; [ ] = dose if it differs, or a comment. Unless noted, the call rests on the fitted dose curve; in most records, active means well fitted curve in the direction sought with a large enough effect; inconclusive means small, poorly fitted or top-dose-only effect, or another doubt; inactive means no such curve, though single readings can be large; an effect the other way counts as inactive or inconclusive.

SMILES | PI5P4Ka inh | PLK1 PBD block | G9a block | BAZ2B inh | JMJD2A Tudor | HP1b chromo inh
COCCCn1c(CCC(=O)O)ccc1-c1cccs1 | i | i | ? | ? | i | i
CCN1C(=O)C(NC(C)=O)c2cc(Br)ccc21 (stereo not drawn) | i | i | i | i | i | i
Oc1ccccc1CN1CCN(C(O)(c2ccccc2)c2ccccc2)CC1 | i | i | 35µM | 50µM | i | i
O=C(CCl)c1cc2c3c(c1)CC(=O)N3CCC2 | i | 1.2µM | 50µM | ? | i | i
O=C(c1ccco1)N1CCN(CCCCN2C(=O)c3ccccc3C2=O)CC1 | nt | i | i | i | i | i
Cc1nc2ccccn2c1C(=O)NNC(=S)Nc1ccc(Cl)cc1 | i | i | 1.3µM | i | ? | i
O=C(NCC1CCCO1)C(Cc1ccccc1)N1C(=O)C2C3C=CC(C4CC34)C2C1=O (stereo not drawn) | i | 10.6µM | i | i | i[11.4 µM] | i
CCOC(=O)c1ccccc1NC(=O)N1CCC(CN2CCOCC2)CC1 | nt | nt | i | i | i | i
S=c1[nH]nc(C2CCCCC2)n1/N=C/c1cccs1 | i | i | ? | i | 50µM | i
CC(=O)Oc1ccc2c(c1)O/C(=C\c1ccncc1)C2=O | -53 | ? | nt | i | i | i
Cc1ccc(C(=O)CCC(=O)OCC(=O)N2CCN(S(=O)(=O)c3ccc(C)cc3C)CC2)cc1 | i | i | nt | nt | i | i
COc1ccccc1CNC(=O)c1ccc2[nH]c(C)c(C)c2c1 | nt | nt | ? | 50µM | ? | ?
Cc1cc(/C=N/NC(=O)c2c(Br)cnn2C)c(C)n1-c1cccc(Br)c1 | i | i | ? | 28µM | ? | ?
Cc1cc(NC(=O)c2coc(=O)c(Br)c2)ccc1C(C)C | i | i | 50µM | i | i | i
O=C(Nc1cccc(-n2cnnn2)c1)c1cccc(Cl)c1 | i | i | i | i | i | i
Cc1ccc2c(CSc3nnc(C4CC4)n3N)cc(=O)oc2c1 | nt | i | 50µM | i | i | i
S=c1[nH]nc(-c2cccc(Cl)c2)n1Cc1ccccc1 | i | i | ? | i | ? | i
CC(C)N1C(=O)C(=O)N(CC(=O)N2c3ccccc3CC2C)C1=O (stereo not drawn) | i | i | nt | nt | nt | nt
COc1ccc(N2CCN(S(=O)(=O)CCNC(=O)c3ccc(Br)o3)CC2)cc1 | i | i | 79.4µM | i | i | i
NC(=S)N/N=C/c1ccccc1O | i | i | i | 35µM | 89µM | i
CC1(C(=O)NCC2CC2)CCN1C(=O)C1(c2ccc(Cl)cc2)CC1 (stereo not drawn) | i | i | nt | nt | nt | nt
Cc1ccccc1-c1cc(C(=O)N2CCCC2)c2ccccc2n1 | -58 | i | 40µM | i | i | i
O=C(CSc1nncs1)Nc1cc(S(=O)(=O)N2CCOCC2)ccc1N1CCCC1 | i | i | 35µM | i | i | i
Cc1c(C(=O)NCC(c2ccc(Cl)cc2)N2CCOCC2)oc2ccccc12 (stereo not drawn) | nt | nt | i | i | i | i
COc1ccc(C=C2SC(=S)N(CCCC(=O)Nc3ccc(C(=O)O)c(O)c3)C2=O)cc1OC | i | i | nt | nt | nt | nt
SMILES | PI5P4Ka inh | PLK1 PBD block | G9a block | BAZ2B inh | JMJD2A Tudor | HP1b chromo inh
CS(=O)(=O)N1CCN(c2ccc(NC(=O)c3cccnc3Cl)cc2)CC1 | nt | i | ? | i | i | i
CN1CCN(c2oc(-c3ccco3)nc2S(=O)(=O)c2ccccc2)CC1 | i | i | ? | i | i | i
O=C(c1ccco1)N1CCC(c2nc3ccccc3[nH]2)CC1 | i | i | i | i | i | i
CN1CCN(C(=S)c2ccc(-c3cc(Cl)ccc3Cl)o2)CC1 | i | i | 32µM | 28µM | 35µM | ?
O=C(CN1C(=O)CCc2cc(S(=O)(=O)N3CCCCC3)ccc21)NCc1ccc(Cl)cc1 | nt | nt | ? | i | i | i
COCc1nnc(NC(=O)c2ccc(Cl)cc2[N+](=O)[O-])s1 | i | ? | 16µM | i | i | i
O=C(c1ccc(Cn2cc(Cl)cn2)o1)N1CCN(Cc2ccc3c(c2)OCO3)CC1 | i | i | 45µM | ? | i | i
NC(=O)c1ccccc1NC(=S)NC(=O)c1ccc(Br)o1 | i | i | 44.7µM | i | i | i
CCc1ccc(NC(=O)CSc2nc(C)c(C(=O)Nc3ccc(Cl)cc3)c(-c3ccc(OC)cc3)c2C#N)cc1 | nt | nt | i | i | i | i
O=C(CSc1ccc2c(c1)OCCO2)Nc1ccc(Cl)cn1 | i | ? | i | i | i | i
